Where “and” joins values, the source holds several entries; their conditions need not be identical. Equal entries are not always repeated. About 2,000 (0.59%) of roughly 340,000 compounds were called active. This excerpt belongs to a sample that is enriched for actives. Values without a mark were called inactive. Cut-off read from the data, not from the text of the source: active = activation mostly above about 9.5% (no sharp cut-off); inactive = mostly below about 7.6%.
molecular target: 5-hydroxytryptamine receptor 5A (Homo sapiens) (UniProt P47898); test: activation of human 5-HT5A receptor – cell-based, luminescence, full-deck HTS, counter-screen for OPRM1-OPRD1 heterodimer agonist project, primary screen (AID 504692); settings: HTR5A agonist assay, at 9.3 µM, active compounds read high;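 note: 0% = cells with vehicle only and 100% = reference agonist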
Sequence (P47898 whole entry, looked up): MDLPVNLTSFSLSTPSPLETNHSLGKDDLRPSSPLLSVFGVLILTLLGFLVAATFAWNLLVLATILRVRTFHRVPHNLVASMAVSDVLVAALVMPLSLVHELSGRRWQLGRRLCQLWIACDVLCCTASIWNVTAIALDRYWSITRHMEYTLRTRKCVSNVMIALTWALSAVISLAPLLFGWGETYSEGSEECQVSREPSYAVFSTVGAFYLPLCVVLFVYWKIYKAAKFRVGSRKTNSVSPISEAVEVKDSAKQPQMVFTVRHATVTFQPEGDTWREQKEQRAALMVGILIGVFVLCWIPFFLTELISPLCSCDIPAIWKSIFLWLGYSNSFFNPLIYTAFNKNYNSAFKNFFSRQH

| Structure (SMILES) | activation |
| --- | --- |
| COC1C(O)C(C)OC(OC2CCC3(C=O)C(CCC4C3CCC3(C)C(C5=CC(=O)OC5)CCC43O)C2)C1O (stereo not given) | 20% (active) |
| CN(C)C(=O)Oc1cc(=O)n2c3c(cccc13)CCC2 | 2.56% |
| O=C(Cc1ccccc1)N1CCN(C2CCCCCC2)CC1 | 1.91% |
| CCOP(=O)(OCC)C(O)c1ccc(OC)cc1OC (stereo not given) | -1.32% |
| CCCCCCCCCCCCn1ccc(=N)cc1 | 14.5% (active) |
| Cc1ccc(-c2cc(C(=O)N3CCC4(CC3)OCCO4)no2)cc1 | 1.14% |
| CC(C)Oc1cccc(C(=O)C2CCCN(C3CCOCC3)C2)c1 (stereo not given) | 3.38% |
| CCOC(=O)c1c(C)c(C(=O)N2CCC3(CC2)OCCO3)c(C)n1CC | 10.3% (active) |
| C[C@]12CC[C@H](O)C[C@H]1CC[C@@H]1C2CC[C@]2(C)[C@@H](C3=CC(=O)OC3)[C@@H](O)C[C@]12O (stereo not given in full) | 16.5% |
| C/C=C/CC1(CC)C(=O)NC(=S)NC1=O | 0.5% |
| CC[N+](CC)(CC)CCCCCCCCCC[N+](CC)(CC)CC | 2.35% |
| Oc1ccc2c3c1OC1[C@H](O)CC[C@@]4(O)[C@@H](C2)N(CC2CC2)CC[C@]314 (stereo not given in full) | 2.68% and -1.51% |
| Cc1cc(C(=O)OCC(=O)Nc2c(F)cccc2F)c(C)n1C1CC1 | -0.58% |
| COC(=O)C(O)(c1ccc(NC(=O)c2ccco2)c(OC)c1)C(F)(F)F (stereo not given) | -2.39% |
| COc1ccc(S(=O)(=O)NCc2ccc(C(=O)N3CCC4(CC3)OCCO4)cc2)cc1 | 3.27% |

— PubChem BioAssay AID504692 (The Scripps Research Institute Molecular Screening Center, 2011)
